# Bioassay records as filed in PubChem BioAssay.
# This is a sample that favours compounds with a hit; in the whole collection about 0.88% have one here.
# APE1 inh: blocks human APE1 abasic DNA cleavage | P27695 | Potency, µM (series often up to 65.8 µM), hits mostly inhibitors | recombinant APE1, TAMRA/BHQ-2 abasic DNA cleavage fluorescence | AID 2517 | 0.35% of 350,000 active; further: nearly all actives have a fitted effect of over 55% in size
#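 Substrate: short duplex with […] THF abasic site, 5'-TAMRA and 3'-BHQ-2, 50 nM final. APE1 at 0.75 nM, preincubated 15 min RT with compound. Fluorescence increase from first to third read measured activity.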
# BLM inh: blocks DNA unwinding by human BLM helicase. P54132. recombinant BLM DNA unwinding, fluorescence dequenching. Potency, µM (series often up to 56.1 µM), actives largely listed as inhibitors. 0.2% of 350,000 active. AID 2528; further: nearly all actives have a fitted effect of over 35% in size
# RECQ1 inh-1: RECQ1 (human) helicase inhibition; Potency, µM (series often up to 57.3 µM), usual class: inhibitors; 0.54% of 240,000 active; RECQ1 DNA unwinding, red fluorescence kinetic read; AID 2549; P46063; further: nearly all actives have a fitted effect of over 30% in size
#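 50 nM RECQ1T1 preincubated 15 min with compound in Tris pH 8.0 buffer with MgCl2, DTT, Tween-20 and 2.5 ug/ml poly(dI-dC); started with 200 nM TAMRA/BHQ-2 forked duplex and 2 mM ATP. Unwinding read as fluorescence (525/598 nm), two reads 2 h apart.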
# GCN5L2 inh: inhibitors of human GCN5L2 histone acetyltransferase. GCN5L2 HAT assay, ThioGlo1 CoA-SH fluorescence. Potency, µM (series often up to 58.9 µM), usual class: inhibitors. 0.21% of 390,000 active. AID 504327
#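 ThioGlo1-coupled HAT assay: 20nM GCN5L2, 70uM acetyl-CoA, 75uM H3(1-25) peptide, pH 7.5. Fluorescence read at 340/540nm at start and after 20 min at room temperature.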
# WRN inhibitor: blocks human WRN helicase. Potency, µM (highest dose often 114 µM), usual class: inhibitors. Q14191. AID 651768. WRN helicase unwinding, fluorescent forked duplex, kinetic. 0.46% of 360,000 active; further: nearly all actives have a fitted effect of over 55% in size
#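 Kinetic fluorescence helicase assay: unwinding of a quenched forked DNA duplex (100 nM final) with 2 mM ATP final raises red fluorescence (525/598 nm). Compounds sat 15 min at room temperature with 20 nM WRN beforehand.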
# ERG-DNA inh: ERG Ets/DNA interaction inhibition; Potency, µM (titrated, usually from 76.9 µM), actives largely listed as inhibitors; fluorescence polarization, His-ERG Ets domain / labelled DNA; P11308; 0.028% of 370,000 active; active means well fitted inhibition curve with a large enough effect in the polarisation, with a control signal flat; inconclusive means small, poorly fitted or top-dose-only effect, or effect the other way, or a change in a side signal; inactive means no such curve, though single readings can be large or run the other way; the % refers to the polarisation;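 further: polarization taken with two DNA probes labelled with fluorescein and Texas red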
#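 His-tagged ERG Ets domain (1 uM in the protein solution; 300mM KCl, 50mM Tris-HCl, 1mM EDTA, 1mM DTT, pH 7.5) received compound, then a probe mix of 5 nM fluorescein-DNA and 100nM Texas-615-DNA. Fluorescence polarization was read for both dyes.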
# RECQ1 inh conf: confirmation of human RECQ1 helicase inhibitors. shares compounds with RECQ1 inh-1. RECQ1 helicase DNA unwinding, fluorescence. Potency, µM (highest dose often 229 µM), usual class: inhibitors. 28% of 610 active. AID 2708; further: nearly all actives have a fitted effect of over 45% in size
# ADP FP counter: displaces ADP in a fluorescence polarization counter-screen for RECQ1 hits; shares compounds with RECQ1 inh-1; ADP fluorescence polarization displacement counterscreen; Potency, µM (doses to about 228 µM), actives largely listed as inhibitors; 27% of 530 active; AID 2711; further: nearly all actives have a fitted effect of over 45% in size
# RECQ1 inh-2: confirmation of human RECQ1 helicase inhibitors; AID 504841; Potency, µM (series often up to 119 µM), most hits filed as inhibitors; shares compounds with RECQ1 inh-1; recombinant RECQ1 DNA unwinding, red fluorescence; 15% of 1,100 active; further: nearly all actives have a fitted effect of over 50% in size
# A number is an active result; i = inactive; ? = inconclusive; nt = no result shown; ! = not active in a repeat; [ ] = dose if it differs, or a comment. Unless noted, the call rests on the fitted dose curve; in most records, active means well fitted curve in the direction sought with a large enough effect; inconclusive means small, poorly fitted or top-dose-only effect, or another doubt; inactive means no such curve, though single readings can be large; an effect the other way counts as inactive or inconclusive.
SMILES,APE1 inh,BLM inh,RECQ1 inh-1,GCN5L2 inh,WRN inhibitor,ERG-DNA inh,RECQ1 inh conf,ADP FP counter,RECQ1 inh-2
Cc1ccc(OCC(=O)N/N=C/C=C/c2ccco2)cc1,i,i,8.9µM,i,i[11.6 µM],i,?,?,nt
COc1ccccc1/C=N/NC(=O)CC(=O)NCCc1ccccc1,nt,nt,nt,nt,i,?,nt,nt,nt
COc1ccc(S(=O)(=O)NCCSCc2ccco2)cc1,?,i,?,i,i,i,nt,nt,i
O=S(=O)(Nc1nc(-c2sccc2Cl)cs1)c1cc(Cl)ccc1Cl,i,i,?,?,?,i,nt,nt,?
COc1ccc(NC(=O)c2ccc(OCc3c(C)noc3C)c(OC)c2)cn1,i,i,i,i,i,i,i,112µM,nt
O=C(COc1ccc2c(c1)CCC2)N1CCN(c2cccc(C(F)(F)F)c2)CC1,?,i,35.5µM,i,i,i,nt,nt,i
CN(C)/C=C/C(=O)c1ccc(Br)cc1,i,i,?,i,i,i,nt,nt,i
CC(=O)OC[C@@H]1O[C@H](C/C=N\O[C@@H](C)CN2CCCCc3nc(C)c(C)cc32)C=C[C@@H]1OC(C)=O,?,i[12.4 µM],i[11.5 µM],nt,nt,nt,nt,nt,nt
O=C(O)CC/C(=N/NC(=O)c1cn(-c2ccccc2)nc1-c1ccccc1)C(=O)O,i,i,i,i,i,i,i,i,nt
COc1ccc(/C=N/NC(=O)c2[nH]c3ccc(Br)cc3c2-c2ccccc2)c(C(=O)O)c1OC,i,i,i,i,?,i,nt,nt,nt
COc1ccc2noc3c2c1C(=O)c1ccccc1-3,nt,nt,nt,nt,?,i,nt,nt,nt
CC(C)(C)N[S+](=O)([O-])c1cccc(-c2nnc(SCc3ccc(C(=O)O)cc3)n2-c2ccc(F)cc2)c1,i,nt,nt,nt,nt,nt,nt,nt,nt
O=C(O)c1ccc(N2C(=O)/C(=C/c3ccc(-c4ccc([N+](=O)[O-])cc4)o3)C=C2c2ccccc2)cc1,?,i,18µM,i,56µM,i,22µM,nt,nt
COC(c1ccccc1)C(C)C(OC)C(C)C(OC)C(C)C(C)=O (centres undefined),i[12.4 µM],i[12.4 µM],i[11.5 µM],nt,nt,nt,nt,nt,nt
COC(=O)c1ccccc1NC(=O)Cn1ncc2c(C)n(Cc3ccc(F)cc3)c(C)c2c1=O,nt,i,nt,i,nt,i,nt,nt,nt
COc1cccc(C(=O)Nc2cccc(-c3ccc4nncn4n3)c2)c1OC,i,i,i,i,i,i,nt,nt,nt
COc1ccc(-c2c(C)c3ccc(O)c(CN4CCCC(C)C4)c3oc2=O)cc1OC (centres undefined),nt,i,nt,i,nt,i,nt,nt,nt
CC(=O)Oc1ccc2c(=O)c(Oc3ccccc3)coc2c1OC(C)=O,2.2µM,i,3.5µM,i,?,i,nt,nt,25µM
COc1ccc(-c2nc3ccccc3nc2-c2ccccc2)cc1OC,i,i,nt,i,i,i,nt,nt,nt
Cc1cc2nc3c(=O)[nH]c(=O)nc-3n(CC(O)C(O)C(O)CO)c2cc1C (centres undefined),?,i,35µM!,?,nt,nt,112µM,45µM,nt
CC(Oc1ccc(O)cc1)(P(=O)(O)O)P(=O)(O)O,?,i,i,i,nt,nt,nt,nt,nt
CC(C)CO/N=C1/[C@H]2O[C@@H]2[C@@H](O)[C@H]2[C@H]1CCn1c(=O)n(C)c(=O)n12,i[12.4 µM],i[12.4 µM],i[11.5 µM],nt,nt,nt,nt,nt,nt
S=C(NCCSCc1c(Cl)cccc1Cl)Nc1ccccc1,i,i,13µM,i,i,i,i,i,nt
CCC(C)NC(=S)Nc1ccc(C(=O)OC)cc1 (centres undefined),i,i,i,i,i,i,nt,nt,nt
Cc1ccc(COc2ccc3oc(-c4ccccc4)c(C(=O)O)c3c2)cc1,nt,i,nt,i,nt,i,nt,nt,nt
O=C(Nc1ccc(N2CCOCC2)cc1)c1ccc2nc(-c3ccco3)c(-c3ccco3)nc2c1,i,i,i,i,i,?,nt,nt,nt
